# Assay results reported in PubChem BioAssay (NCATS).
# Inconclusive results are not listed. Unmarked numbers belong to inactive results. Calls of active or inactive are those of the source. The call rests on the fitted dose curve; in most records, active means well fitted curve in the direction sought with a large enough effect; inconclusive means small, poorly fitted or top-dose-only effect, or another doubt; inactive means no such curve, though single readings can be large or run the other way.
# Target: Calcium and integrin-binding protein 1 (Homo sapiens) (UniProt Q99828)
# Sequence (Q99828 whole entry, looked up): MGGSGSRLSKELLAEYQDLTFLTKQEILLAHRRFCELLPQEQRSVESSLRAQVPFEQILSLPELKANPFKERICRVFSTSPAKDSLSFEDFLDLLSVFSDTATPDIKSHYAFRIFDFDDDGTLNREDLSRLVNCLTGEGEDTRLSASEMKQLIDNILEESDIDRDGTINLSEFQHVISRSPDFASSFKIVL
# Test: Validation qHTS for Identification of Calcium Integrin Binding protein 1 (CIB1) Competitor (AID 1508618)
# Conditions: CIB1-GST / FITC-alphaIIb peptide fluorescence polarization; series mostly up to 114 µM; activity change, negative = inhibition: at the top concentration
# Source text: Assay Provider: Ulhas P. Naik, PhD
# Sidney Kimmel Medical College
# Thomas Jefferson University, Philadelphia, PA
# Primary function of platelets is to maintain hemostasis. At the site of vascular injury, platelets adhere to adhesive proteins such as collagen and von Willebrand factor. Adherent platelets are activated and generate soluble platelet agonists such as thrombin, ADP and thromboxane A2. Following exposure of circulating platelets to these agonists, results in platelet shape change, granule secretion and activation of platelet integrin alphaIIb-beta3. Ligand binding to activated integrin alphaIIb-beta3 triggers outside-in signaling, leading to platelet aggregation, stabilization of platelet plug, and clot retraction. Upon atherosclerotic plaque rupture also causes platelet plug formation, which underlies a number of cardiovascular diseases such as myocardial infraction and stroke. A number of anti-platelet drugs such as aspirin, clopidogrel, prasugrel, vorapaxar, and eptifibatide are currently available to prevent the thrombotic complications. However, these anti-platelet agents have several limitations including inherent variability in individual responses, developing resistance, and serious bleeding side effects. For these reasons they are not suitable for long-term protection. Based on the experiences with current anti-platelet drugs, it appears that the most useful therapeutic approach is to intersect the secondary responses such as integrin outside-in signaling or recruitment of platelets by TxA2 and secreted ADP. Compounds, which can largely preserve the primary hemostatic function of platelets but inhibit secondary response will be most desired therapeutic agents for treatment of cardiovascular disease.
# CIB1 is a calcium integrin binding protein, which specifically interact with the alphaIIb subunit of integrin alphaIIb-beta3. Binding of CIB1 to alphaIIb regulates the outside-in signaling in platelets, which is needed for thrombus stabilization and thrombus growth. […] Therefore, we propose that discovery of a small molecule that can prevent the association of CIB1 and alphaIIb-beta3 will be a potential anti-platelet agent that can block the thrombus formation without undue effect on hemostasis.
# To develop fluorescence polarization (FP) assay using fluorescently labeled alphaIIb peptide and CIB1 protein. Using FP assay characterize the binding affinity, competitive inhibition, and acceptable Z factor (0.5 to1) in order to perform the HTS to identify small molecule compound that can prevent CIB1 binding to platelet integrin alphaIIbbeta3. This assay is screened against the NCATS LOPAC library to validate the amenability of the assay to qHTS.
# [1] Naik MU, Nigam A, Manrai P, et al. CIB1 deficiency results in impaired thrombosis: the potential role of CIB1 in outside-in signaling through integrin alpha IIb beta 3. J Thromb Haemost. 2009;7(11):1906-1914. doi:10.1111/j.1538-7836.2009.03581.
# SEQUENCE No. (1, 2, 3, etc.); […] (e.g., Cells, Incubation, Reagent, etc.); VALUE and DESCRIPTION.
# 1; Reagent; 3 uL; Protein or buffer (4/3x)
# 2; Compound; 46 nL; Control inhibitor / compound library
# 3; Time; 15 min; Room temperature incubation
# 4; Reagent; 1 uL; Fluorescent labeled peptide (4x)
# 5; Time; 1000 rpm; Centrifuge
# 6; Time; 15 min; Room temperature incubation
# 7; Detection; Ex 480/ Em 540; ViewLux Fluorescence Read
# NOTES (numbers refer to sequence above)
# 1; Protein Mixture: C1B1-GST (final concentrations of 1 uM). Buffer composition: 5 mM HEPES pH 7.4, 125 mM NaCl, 5 mM CaCl2, 0.01% Tween20.
# 2; Control Inhibitor: unlabeled peptide (final concentration range 17.4 nM to 572 uM). Compound Library final concentration range 18.3 nM to 114 uM.
# 3; Room temperature incubation.
# 4; Fluorescent Labeled Peptide: FITC-aIIb (final concentration of 100 nM). Sequence of alphaIIb peptide: Acetyl-[…]-FITC (purity is 95.83%).
# 6; Room temperature incubation.
# […]
# On the % scale 0 is the no-effect control and ±100 the full control effect; potency means the concentration at half of the fitted maximal effect.
Compound,"activity change, negative = inhibition [%]",Potency
CC(=O)[C@H]1CC[C@H]2[C@@H]3CC[C@H]4C[C@](C)(O)CC[C@]4(C)[C@H]3CC[C@]12C,14.4,–
CC(C)=CCOc1c2occc2cc2ccc(=O)oc12,0.866,–
c1ccc2c(c1)OCC(C1=NCCN1)O2 (configuration not stated),-0.771,–
CCCN1CCC[C@@H]2Cc3nc(N)ncc3C[C@H]21,7.36,–
Cc1ccc(S(=O)(=O)N[C@@H](CCCCN)C(=O)CCl)cc1,-7.91,–
Cc1cccc(C)c1NC(=O)CN1CCCC1=O,13.4,–
O=C1NCN(c2ccccc2)C12CCN(CC1COc3ccccc3O1)CC2 (configuration not stated),5.72,–
NCC(O)c1ccc(O)cc1 (configuration not stated),4.92,–
CC(=O)[C@H]1CC[C@H]2[C@@H]3CC[C@H]4C[C@H](O)CC[C@]4(C)[C@H]3C(=O)C[C@]12C,15,–
N#CC(C#N)=Cc1ccc(O)c(O)c1,14.3,–
COC[C@H]1OC(=O)c2coc3c2[C@@]1(C)C1=C(C3=O)C2CCC(=O)[C@@]2(C)C[C@H]1OC(C)=O (some centres not stated),-5.86,–
C[C@@H]1O[C@@H](O[C@H]2C[C@@H](O)[C@]3(CO)[C@H]4[C@H](O)C[C@]5(C)[C@@H](C6=CC(=O)OC6)CC[C@]5(O)[C@@H]4CC[C@]3(O)C2)[C@H](O)[C@H](O)[C@H]1O,9.99,–
c1ccc(C2CC2)c(OCC2=NCCN2)c1,9.51,–
COc1ccccc1N1CCNCC1,-0.293,–
CCC1(C2=NCCN2)Cc2ccccc2O1 (configuration not stated),-0.134,–
Nc1ccncc1,8.84,–

Compound,"activity change, negative = inhibition [%]",Potency
CC[C@@H](CO)NC(=O)[C@@H]1C=C2c3cccc4c3c(cn4C)C[C@H]2N(C)C1,–,44.7 µM (active)
NCC(CC(=O)O)c1ccc(Cl)cc1 (configuration not stated),-0.12,–
CNCC(O)c1ccc(O)cc1 (configuration not stated),12.7,–
Fc1ccc(C(OCCN2CCN(CCCc3ccccc3)CC2)c2ccc(F)cc2)cc1,7.66,–
O=c1[nH]c2ccccc2n1CCCN1CCC(n2c(=O)[nH]c3cc(Cl)ccc32)CC1,11.1,–
O=c1[nH]c2ccccc2n1C1CCN(CCCC(c2ccc(F)cc2)c2ccc(F)cc2)CC1,10.8,–
CC(O)(CS(=O)(=O)c1ccc(F)cc1)C(=O)Nc1ccc(C#N)c(C(F)(F)F)c1 (configuration not stated),5.09,–
Cc1ncc(CNC(=O)N(CCCl)N=O)c(N)n1,10.7,–
CCCN1CCC[C@@H]2Cc3[nH]ncc3C[C@H]21,–,inactive
Cc1cccc(C)c1NC1=NCCCS1,6.61,–
C=C(C)[C@H]1Cc2c(ccc3c2O[C@@H]2COc4cc(OC)c(OC)cc4[C@@H]2C3=O)O1,-0.458,–
CN1C[C@H](CNC(=O)OCc2ccccc2)C[C@@H]2c3cccc4c3c(cn4C)C[C@H]21,–,44.7 µM (active)
CC(CCc1ccccc1)NC(C)C(O)c1ccc(O)cc1 (configuration not stated),7.22,–
NN=C(N)N,–,inactive
Cn1c(CCCC(=O)O)nc2cc(N(CCCl)CCCl)ccc21,0.279,–
NCC1(CC(=O)O)CCCCC1,0.248,–
